Laboratory results from PubChem BioAssay (EPA / NIEHS).
“And” between values parts separate entries of the source, which are not always exact repeats. Equal values may be shown once. A structure can be active in one record and inactive in another. The source made the active and inactive calls. How the source made its calls: active means hit-call score of the fitted dose curve at least 0.9, where 1 is the maximum; inactive means score below 0.9.

Columns and labels:
[1] = BSK_hDFCGF_SRB: Viability Assessment in the BioMAP Diversity Plus: hDFCGF Assay (AID 2283061); conditions: primary human foreskin fibroblasts;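 further: cells exposed to compound for 24 h before the read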
Method in brief: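 Readout is SRB absorbance at 560 nm, reflecting total protein in parallel cultures of human foreskin fibroblasts harvested 24 h after chemical dosing. Activity was fitted bidirectionally relative to DMSO.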

[2] = read-out: TIMP metallopeptidase inhibitor 1 (TIMP1), TIMP1 (gene 7076); assay: BSK_hDFCGF_TIMP1: BioMAP Diversity Plus: hDFCGF Assay for TIMP metallopeptidase inhibitor 1 (TIMP1) Biomarker Activity (AID 2283062); conditions: primary human foreskin fibroblasts; actives raise or lower the signal
Method in brief: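 Human skin fibroblasts (primary), hDFCGF system; compound exposure 24 h; TIMP-1 by ELISA; bidirectional fit vs DMSO negative control; overt cytotoxicity by SRB in parallel wells.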

[3] = read-out: Monokine induced gamma interferon (MIG), CXCL9 (gene 4283); assay: BSK_hDFCGF_MIG: BioMAP Diversity Plus: hDFCGF Assay for Monokine induced gamma interferon (MIG) Biomarker Activity (AID 2283063); conditions: primary human foreskin fibroblasts; actives raise or lower the signal
Method in brief: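 Chemicals were added to primary human foreskin fibroblast cultures, which were sampled 24 h later. MIG levels were then quantified by ELISA and responses fitted in both directions relative to DMSO.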

[4] = read-out: Matrix Metallopeptidase 1 (MMP1), MMP1 (gene 4312); assay: BSK_hDFCGF_MMP1: BioMAP Diversity Plus: hDFCGF Assay for Matrix Metallopeptidase 1 (MMP1) Biomarker Activity (AID 2283064); conditions: primary human foreskin fibroblasts; actives raise or lower the signal
Method in brief: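 Primary human foreskin fibroblasts in the hDFCGF system were dosed with test chemical, and MMP1 was measured by ELISA 24 h later. Values come from bidirectional curve fitting against the DMSO baseline.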

[5] = read-out: Vascular cell adhesion molecule 1 (VCAM1), VCAM1 (gene 7412); assay: BSK_hDFCGF_VCAM1: BioMAP Diversity Plus: hDFCGF Assay for Vascular cell adhesion molecule 1 (VCAM1) Biomarker Activity (AID 2283065); conditions: primary human foreskin fibroblasts; actives raise or lower the signal;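 on AC50: VCAM-1 protein level quantified by ELISA after 24 h chemical exposure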
Method in brief: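 Human foreskin fibroblast primary cells, chemical exposure 24 h; VCAM-1 by ELISA; bidirectional fit, DMSO = negative control/baseline.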

[6] = read-out: Plasminogen activator inhibitor-1 (PAI1), SERPINE1 (gene 5054); assay: BSK_hDFCGF_PAI1: BioMAP Diversity Plus: hDFCGF Assay for Plasminogen activator inhibitor-1 (PAI1) Biomarker Activity (AID 2283066); conditions: primary human foreskin fibroblasts; actives raise or lower the signal
Method in brief: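 Human foreskin fibroblasts in the hDFCGF system were dosed with compound for 24 h; PAI-1 was quantified by ELISA. Bidirectional curve fitting used DMSO as negative control and baseline.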

[7] = read-out: Intercellular Adhesion Molecule 1 (ICAM1), ICAM1 (gene 3383); assay: BSK_KF3CT_ICAM1: BioMAP Diversity Plus: KF3CT Assay for Intercellular Adhesion Molecule 1 (ICAM1) Biomarker Activity (AID 2283067); conditions: primary human keratinocytes with fibroblasts; actives raise or lower the signal
Method in brief: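 ICAM-1 levels are measured by ELISA 24 h after dosing a primary human co-culture of keratinocytes and foreskin fibroblasts. Activity in either direction is fitted relative to DMSO vehicle.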

[8] = read-out: Interferon-gamma inducible Protein 10 (IP10), CXCL10 (gene 3627); assay: BSK_KF3CT_IP10: BioMAP Diversity Plus: KF3CT Assay for Interferon-gamma inducible Protein 10 (IP10) Biomarker Activity (AID 2283068); conditions: primary human keratinocytes with fibroblasts; actives raise or lower the signal
Method in brief: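 In a primary skin co-culture of keratinocytes and fibroblasts, IP-10 is quantified by ELISA at 24 h after dosing. SRB staining of parallel wells monitors overt toxicity. Curves are fitted both directions against DMSO.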

[9] = BSK_KF3CT_SRB: Viability Assessment in the BioMAP Diversity Plus: KF3CT Assay (AID 2283069); conditions: primary human keratinocytes with fibroblasts;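 further: total protein by sulforhodamine B staining as a cytotoxicity measure; read 24 h after compound addition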
Method in brief: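 Human primary keratinocyte plus foreskin fibroblast co-culture exposed to chemicals for 24 h. Total protein measured by 0.1% sulforhodamine B staining after 10% TCA fixation, read at 560 nm; bidirectional fitting versus DMSO baseline.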

[10] = read-out: Interleukin-1 alpha (IL1a), IL1A (gene 3552); assay: BSK_KF3CT_IL1a: BioMAP Diversity Plus: KF3CT Assay for Interleukin-1 alpha (IL1a) Biomarker Activity (AID 2283070); conditions: primary human keratinocytes with fibroblasts; actives raise or lower the signal
Method in brief: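 Human keratinocyte plus foreskin fibroblast primary co-culture, sampled 24 h after chemical dosing. IL-1a measured by ELISA; responses fitted bidirectionally against DMSO baseline (negative control), so gain or loss of signal both count.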

[11] = read-out: TIMP metallopeptidase inhibitor 2 (TIMP2), TIMP2 (gene 7077); assay: BSK_KF3CT_TIMP2: BioMAP Diversity Plus: KF3CT Assay for TIMP metallopeptidase inhibitor 2 (TIMP2) Biomarker Activity (AID 2283071); conditions: primary human keratinocytes with fibroblasts; actives raise or lower the signal
Method in brief: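 Human primary keratinocyte/foreskin fibroblast co-culture dosed with chemical and sampled at 24 h. TIMP-2 levels quantified by ELISA; bidirectional fitting against DMSO negative control as baseline.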

[12] = read-out: Transforming growth factor beta 1 (TGFb1), TGFB1 (gene 7040); assay: BSK_KF3CT_TGFb1: BioMAP Diversity Plus: KF3CT Assay for Transforming growth factor beta 1 (TGFb1) Biomarker Activity (AID 2283072); conditions: primary human keratinocytes with fibroblasts; actives raise or lower the signal
Method in brief: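 Human keratinocyte plus foreskin fibroblast primary co-culture, dosed with chemical for 24 h. TGF-b1 quantified by ELISA. Activity fitted bidirectionally against DMSO negative control as baseline.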

[13] = read-out: C-C motif chemokine 2 (Homo sapiens) (UniProt P13500); assay: BSK_KF3CT_MCP1: BioMAP Diversity Plus: KF3CT Assay for Monocyte Chemoattractant Protein 1 (MCP1/CCL2) Biomarker Activity (AID 2283073); conditions: primary human keratinocytes with fibroblasts; actives raise or lower the signal
Method in brief: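 ELISA readout of MCP-1 after 24 h chemical dosing of a human skin primary co-culture of keratinocytes and foreskin fibroblasts. Activity was fitted in both directions against DMSO.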

[14] = read-out: Matrix Metallopeptidase 9 (MMP9), MMP9 (gene 4318); assay: BSK_KF3CT_MMP9: BioMAP Diversity Plus: KF3CT Assay for Matrix Metallopeptidase 9 (MMP9) Biomarker Activity (AID 2283074); conditions: primary human keratinocytes with fibroblasts; actives raise or lower the signal;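 on AC50: MMP9 protein level quantified by ELISA in the co-culture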
Method in brief: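 Keratinocyte plus foreskin fibroblast human primary skin co-culture was dosed with chemical and MMP-9 was quantified by ELISA 24 h later. Bidirectional curve fitting used DMSO as negative control and activity baseline.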

[15] = read-out: urokinase plasminogen activator (uPA), PLAU (gene 5328); assay: BSK_KF3CT_uPA: BioMAP Diversity Plus: KF3CT Assay for urokinase plasminogen activator (uPA) Biomarker Activity (AID 2283075); conditions: primary human keratinocytes with fibroblasts; actives raise or lower the signal
Method in brief: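 Human keratinocyte plus foreskin fibroblast primary co-culture exposed to chemical for 24 h. uPA levels were quantified by ELISA, and activity was fitted bidirectionally against a DMSO negative-control baseline.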

CD40, CD40 (gene 958) = assay: BSK_LPS_CD40: BioMAP Diversity Plus: LPS Assay for CD40 Biomarker Activity (AID 2283076); conditions: primary human HUVEC with PBMC; actives raise or lower the signal
Method in brief: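 Cells were dosed, incubated 24 h, then assayed for CD40 by ELISA. Gain or loss of signal was analysed relative to DMSO controls. The culture paired human umbilical vein endothelium with peripheral blood mononuclear cells.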

[16] = read-out: E-selectin (Homo sapiens) (UniProt P16581); assay: BSK_LPS_Eselectin: BioMAP Diversity Plus: LPS Assay for Eselectin Biomarker Activity (AID 2283077); conditions: primary human HUVEC with PBMC; actives raise or lower the signal
Method in brief: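 Primary human vascular co-culture (endothelium plus PBMC) was dosed with chemical, then E-selectin quantified by ELISA at 24 h. Endpoint values derive from bidirectional curve fitting relative to DMSO.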

[17] = read-out: Interleukin-8 (IL8), CXCL8 (gene 3576); assay: BSK_LPS_IL8: BioMAP Diversity Plus: LPS Assay for Interleukin-8 (IL8) Biomarker Activity (AID 2283078); conditions: primary human HUVEC with PBMC; actives raise or lower the signal
Method in brief: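 Readout is IL-8 by ELISA, taken 24 h after compounds were added to LPS-stimulated endothelial/PBMC co-cultures. Both increases and decreases relative to DMSO control were scored through bidirectional fitting.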

[18] = BSK_LPS_SRB: Viability Assessment in the BioMAP Diversity Plus: LPS Assay (AID 2283079); conditions: primary human HUVEC with PBMC;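 further: total protein by sulforhodamine B absorbance as a cytotoxicity measure; measured one day after compound addition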
Method in brief: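 Readout is SRB absorbance at 560 nm (0.1% stain, TCA-fixed parallel cultures) as a total-protein cytotoxicity measure. Cells: primary human umbilical vein endothelium plus peripheral blood mononuclear cells, 24 h after chemical exposure; DMSO served as baseline.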

[19] = read-out: Interleukin-1 alpha (IL1a), IL1A (gene 3552); assay: BSK_LPS_IL1a: BioMAP Diversity Plus: LPS Assay for Interleukin-1 alpha (IL1a) Biomarker Activity (AID 2283080); conditions: primary human HUVEC with PBMC; actives raise or lower the signal
Method in brief: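 ELISA read-out of IL-1 alpha from a human primary vascular co-culture (endothelium plus PBMC) under LPS, sampled 24 hours post-dosing. Activity was fitted in both directions relative to DMSO controls.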

Measured: AC50

E-selectin (Homo sapiens), sequence (P16581 whole entry, looked up): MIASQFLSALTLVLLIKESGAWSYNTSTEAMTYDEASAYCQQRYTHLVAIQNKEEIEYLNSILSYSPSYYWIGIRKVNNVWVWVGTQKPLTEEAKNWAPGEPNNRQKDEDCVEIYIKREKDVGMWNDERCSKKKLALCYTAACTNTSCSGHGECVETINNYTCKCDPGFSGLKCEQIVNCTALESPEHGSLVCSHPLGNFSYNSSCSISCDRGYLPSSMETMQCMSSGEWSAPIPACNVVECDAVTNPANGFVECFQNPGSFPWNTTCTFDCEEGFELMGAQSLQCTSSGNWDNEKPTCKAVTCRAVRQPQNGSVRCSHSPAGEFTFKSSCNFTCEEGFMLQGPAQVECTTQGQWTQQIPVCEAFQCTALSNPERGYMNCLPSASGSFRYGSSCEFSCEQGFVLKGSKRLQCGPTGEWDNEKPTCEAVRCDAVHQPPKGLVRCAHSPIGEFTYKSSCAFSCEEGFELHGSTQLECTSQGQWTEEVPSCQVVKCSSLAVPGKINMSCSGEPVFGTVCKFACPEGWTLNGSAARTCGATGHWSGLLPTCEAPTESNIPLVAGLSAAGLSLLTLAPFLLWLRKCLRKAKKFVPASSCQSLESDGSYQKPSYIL

CC(C)(C)c1ccc(O)c(C(C)(C)C)c1
active: [1] 11.9 µM | [2] 11.5 µM | [3] 11.7 µM | [4] 11.3 µM | [5] 9.1 µM | [6] 10.3 µM | [7] 14.6 µM | [8] 14.2 µM | [9] 8.27 µM | [10] 9.23 µM | [11] 12 µM | [12] 8.63 µM | [13] 13.4 µM | [14] 9.23 µM | [15] 11.3 µM | CD40, CD40 (gene 958) 14 µM | [16] 13.3 µM | [17] 26.6 µM | [18] 17.7 µM | [19] 14.4 µM

c1ccc2c(c1)ccc1ccccc12
inactive: all assays above

OCCC(F)(F)C(F)(F)C(F)(F)C(F)(F)C(F)(F)C(F)(F)F
active: [1] 51.3 µM and 46.8 µM | [2] 53.1 µM and 47.1 µM | [3] 55.4 µM and 54.7 µM | [4] 55.1 µM | [5] 30 µM and 47.4 µM | [6] 53.5 µM and 55.3 µM | CD40, CD40 (gene 958) 40.8 µM | [18] 45.8 µM
inactive: [1] | [2] | [3] | [4] | [5] | [6] | [7] | [8] | [9] | [10] | [11] | [12] | [13] | [14] | [15] | CD40, CD40 (gene 958) | [16] | [17] | [18] | [19]

CC(C)(C)CC(C)(C)c1ccc(O)c(-n2nc3ccccc3n2)c1
active: [1] 9.39 µM | [3] 7.74 µM | [5] 15.8 µM | [6] 11.3 µM | [14] 16.6 µM
inactive: all other assays above

Cc1cc(C)c(O)c(C)c1
inactive: all assays above
